Active and inactive are the calls of the source. Unless noted, the rule behind the calls is not given here.
Experiments:
[1] = tested on: XIP peptide (Xip251-270) binding; experiment: small-molecule binders of XIP peptide, primary screen, biochemical, small-molecule microarray, fluorescence 635/667 nm, 0.1 µg/mL protein (AID 1182); settings: fluorescent protein binding, 635 nm, higher = more signal, called active from +8 up or from −8 down
[2] = tested on: XIP peptide (Xip251-270); experiment: small-molecule binders of XIP peptide, primary screen, biochemical, small-molecule microarray, fluorescence 635/667 nm, 0.5 µg/mL protein (AID 1183); settings: small-molecule microarray binding, fluorescence 635 nm; higher = more signal
[3] = Plasmodium falciparum growth inhibition, primary screen, strain 3D7, DAPI fluorescence, 100 nL (AID 1184);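 note: parasites grown inside human red blood cells in medium with human serum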; settings: P. falciparum 3D7 growth, 3 d, higher = more signal
[4] = target: Homeobox protein Hox-A13 (Mus musculus) (UniProt Q62424); experiment: inhibitors of HoxA13-DNA binding, primary screen, biochemical, fluorescence polarization, labeled oligonucleotide (AID 1185); settings: 15 min, higher = more signal, called active from +8 up or from −8 down
Chain of Homeobox protein Hox-A13 (Mus musculus) (Q62424 whole entry, looked up): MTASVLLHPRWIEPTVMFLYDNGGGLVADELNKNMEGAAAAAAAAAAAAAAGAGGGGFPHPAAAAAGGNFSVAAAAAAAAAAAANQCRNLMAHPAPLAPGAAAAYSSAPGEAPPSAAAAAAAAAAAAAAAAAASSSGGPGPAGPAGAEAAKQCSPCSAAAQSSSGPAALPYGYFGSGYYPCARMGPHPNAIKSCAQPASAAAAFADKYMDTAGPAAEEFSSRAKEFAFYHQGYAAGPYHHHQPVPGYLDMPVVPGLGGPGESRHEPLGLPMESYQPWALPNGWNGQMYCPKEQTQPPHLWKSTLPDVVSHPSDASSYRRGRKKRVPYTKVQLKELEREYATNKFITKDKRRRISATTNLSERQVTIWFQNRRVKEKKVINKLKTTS

[5] = inhibitors of hydroxyurea-induced Chk1 phosphorylation, primary screen, imaging, HeLa, phospho-Chk1 antibody, percent positive cells (AID 1186); settings: hydroxyurea-induced phospho-Chk1 immunofluorescence imaging, higher = more signal
[6] = inhibitors of hydroxyurea-induced Chk1 phosphorylation, primary screen, imaging, HeLa, phospho-Chk1 nuclear intensity (AID 1187); settings: hydroxyurea-induced phospho-Chk1 immunofluorescence imaging, higher = more signal

| Compound | composite z-score [1] | composite z-score [2] | z-score [3] | z-score [4] | z-score [5] | z-score [6] |
| --- | --- | --- | --- | --- | --- | --- |
| COC(=O)[C@@]1(Cc2ccc(F)cc2)[C@H]2c3cc(C(=O)N4CCCC4)n(CCF)c3C[C@H]2CN1C(=O)c1ccccc1 | 2.43 (inactive) | -0.352 | -0.815 | -4.62 (inactive) | -0.323 (inactive) | -0.593 (inactive) |
| CCOC(=O)[C@@H]1[C@@H]2C(=O)N(CC)C(=O)[C@@H]2C[C@@H]1Sc1ccccc1 | -0.266 (inactive) | 0.313 | -0.555 | -4.73 (inactive) | 0.899 (inactive) | 0.647 (inactive) |
| COC(=O)C1(Cc2ccccc2)C=C2C(=C(C(C)C)C(=O)C2C)CN1 (stereo unspecified) | 0.0989 (inactive) | 0.648 | -1.07 | -9.8 (active) | 0.366 (inactive) | 0.602 (inactive) |
| C=CCOC(=O)[C@@H]1[C@H]2C(=O)O[C@H](c3ccccc3)[C@H](c3ccccc3)N2[C@H](c2ccc(OCCOC(=O)[C@H]3C[C@H]4C(=O)N[C@@H](CC(C)C)C(=O)N4[C@H]3c3ccc(O)cc3)cc2)[C@@]12C(=O)Nc1ccc(I)cc12 | 0.234 (inactive) | 0.828 | -1.79 | 0.981 (inactive) | -0.25 (inactive) | -0.115 (inactive) |
| COc1ccc([Si](C)(C)[C@@H]2[C@@H](CCO)O[C@]3(C(=O)N(Cc4cccc(N5C(=O)c6cccc7cccc5c67)c4)c4ccccc43)[C@H]2C)cc1 | 0.875 (inactive) | 0.635 | -2.52 | -1.52 (inactive) | -0.758 (inactive) | 0.0003 (inactive) |
| Cc1ccc(S[C@]2(C(=O)NCc3ccccc3)CC(=O)N(C(C)C)[C@@H]2c2ccc(CO)cc2I)cc1 | 1.17 (inactive) | 0.809 | 0.257 | -2.88 (inactive) | 0.422 (inactive) | 0.953 (inactive) |
| CCC[C@@H]1C[C@@]1(CCC)[C@@H](NP(=O)(c1ccccc1)c1ccccc1)c1ccc(Cl)cc1 | 0.337 (inactive) | -0.53 | -0.908 | -1.08 (inactive) | 0.946 (inactive) | 0.551 (inactive) |
| C[C@]1(C(=O)NCCN2CCOCC2)c2ccccc2C(=O)N(Cc2ccc(OC(F)(F)F)cc2)[C@H]1c1ccc(CO)cc1 | -0.0513 (inactive) | 0.466 | -1.08 | -4.78 (inactive) | -0.198 (inactive) | -0.0723 (inactive) |
| COCCCNC(=O)[C@@]1(Sc2ccc(C)cc2)CC(=O)N(Cc2cc(C(F)(F)F)cc(C(F)(F)F)c2)[C@@H]1c1ccc(CO)cc1 | 0.451 (inactive) | 0.634 | -0.0611 | -0.737 (inactive) | 0.155 (inactive) | 0.0411 (inactive) |
| COCCOC(=O)N1C(=O)[C@@]2(c3cc(C#Cc4ccc(OC)cc4)ccc31)[C@H](C(=O)N1CCN(c3ncccn3)CC1)[C@H]1C(=O)O[C@H](c3ccccc3)[C@H](c3ccccc3)N1[C@@H]2c1ccccc1OCCO | -0.148 (inactive) | 0.561 | -1.51 | -0.114 (inactive) | -0.019 (inactive) | -0.0377 (inactive) |
| Cc1c(NC(=O)/C(C#N)=C/C=C/c2ccccc2[N+](=O)[O-])c(=O)n(-c2ccccc2)n1C | 4.09 (inactive) | 0.552 | -0.758 | -3.54 (inactive) | 0.432 (inactive) | 0.721 (inactive) |
| CN(C)CCCNC(=O)[C@@]1(C)c2ccccc2C(=O)N(Cc2cc(C(F)(F)F)cc(C(F)(F)F)c2)[C@H]1c1ccc(CO)cc1 | 0.23 (inactive) | -0.987 | -1.27 | -2.7 (inactive) | -0.0172 (inactive) | -0.0753 (inactive) |
| CN1C(=O)C2C(C1=O)C1C=C(c3ccc(CO)cc3)C2C(c2cccs2)N1Cc1cccc(OC(F)(F)F)c1 (stereo unspecified) | 0.94 (inactive) | 0.591 | -3.19 | -8.09 (active) | -0.384 (inactive) | -0.0226 (inactive) |
| CN(C)C(=O)[C@]1(CCC(=O)OC(C)(C)C)N=C(c2ccc(OCCCO)cc2)O[C@@H]1c1ccccc1 | 0.454 (inactive) | 0.116 | 0.201 | -5.58 (inactive) | -0.0091 (inactive) | 0.277 (inactive) |
| COc1c(C)cc(-c2cc3c(c(Cc4ccccc4)n2)[Si](C(C)C)(C(C)C)OC3)cc1C | -0.337 (inactive) | -0.0392 | -2.74 | 0.472 (inactive) | -0.142 (inactive) | 0.135 (inactive) |
| COCCOC(=O)N1C(=O)[C@@]2(c3cc(C#Cc4ccc(OC)cc4)ccc31)[C@H](C(=O)N1CCCCCCC1)[C@H]1C(=O)O[C@H](c3ccccc3)[C@H](c3ccccc3)N1[C@@H]2c1ccc(O)cc1 | 1.73 (inactive) | 0.669 | -2.31 | 2.16 (inactive) | -0.29 (inactive) | -0.537 (inactive) |
